90 sequences from the OligoGym collection can be followed below.

Among the targets are QSOX1; RAB11A; QSER1; PYROXD1; RAB3D; RAB28; RAB3GAP2; RABGEF1; RAD9A; RBMY1E; RDH8; RERG; RET; REST; REPS2.
Assay in all cases: pooled miR-30 sensor sort-seq; sequence = guide strand
Conditions in all cases: shRNA
Note: reference of the scale not given here.

On to TACATTTTGCCGAGCTGCCTGC, for which the sensor-assay potency score (higher = more potent) in the assay with QSOX1 was -0.913.

Take TTGTCTGAAAAGCAGCTTCTAC: the sensor-assay potency score (higher = more potent) with RAB11A was -1.05.

TTTATCAGAAGTAGCATCCAAA came in with a sensor-assay potency score (higher = more potent) with QSER1 of -0.195. TTTAATAACACTACATTCTCGA displayed a sensor-assay potency score (higher = more potent) with QSER1 of 0.61. With TTGAATAACATGACCTTCCATC, in the assay with QSER1, the sensor-assay potency score (higher = more potent) is -0.458. In the assay with QSOX1, TTGAAGTCTCTGCAGACTGCAC came in with a sensor-assay potency score (higher = more potent) of -0.833. As for TATTGTTTTTCCATCAACCTGG, the sensor-assay potency score (higher = more potent) with RAB11A was 0.22.

In the case of TTTAAAGTAAAATACAACCGAT, in the assay with PYROXD1, the sensor-assay potency score (higher = more potent) was -0.96. Regarding TTTGTGCTGGGACAGGTCCAGA, in the assay with QSOX1, the sensor-assay potency score (higher = more potent) is -1.47.

Turning to TAGCGCAGTCTCGGCAGCCGAA, the sensor-assay potency score (higher = more potent) with QSOX1 was -1.38.

Sequence TAACTTGATCTTCAAGACGGGA returned a sensor-assay potency score (higher = more potent) with QSER1 of -1.26. ATGAATAGGAACCACATTGTTG displayed a sensor-assay potency score (higher = more potent) with RAB11A of -1.36. In the assay with QSER1, TATTTGATCGTGCTGTTCCTGG returned a sensor-assay potency score (higher = more potent) of -0.0695.

The sequence TTGAATTTGATAGATAACTATG came in with a sensor-assay potency score (higher = more potent) with QSER1 of -0.94. In the case of TGATTGTTCTTCAACATCGAAT, in the assay with PYROXD1, the sensor-assay potency score (higher = more potent) was -0.94. In the assay with QSER1, TACAACTGTATTTTCTCTGGAT returned a sensor-assay potency score (higher = more potent) of 0.0285. TAAGCGGTATAGAAGGACCTGG had a sensor-assay potency score (higher = more potent) with QSOX1 of -0.156. In the case of TATAGCTCGATATCGCTCTTGC, the sensor-assay potency score (higher = more potent) with RAB11A was found to be 0.186. Turning to TAACTCAATACAGTCATTCATT, the sensor-assay potency score (higher = more potent) with PYROXD1 was -0.8.

With TACTACTAGAAACAAACTCTTG, the sensor-assay potency score (higher = more potent) with QSER1 is -0.942. TTATAGCTCGATATCGCTCTTG displayed a sensor-assay potency score (higher = more potent) with RAB11A of -0.642. In the assay with PYROXD1, TTGATTGTTCTTCAACATCGAA registered a sensor-assay potency score (higher = more potent) of -0.89. In the case of TAGAGTCTCCTGAACTCGCTGC, the sensor-assay potency score (higher = more potent) with PYROXD1 was determined as 0.751.

Turning to TTTCTTGATGCTGATAACCATC, the sensor-assay potency score (higher = more potent) in the assay with QSER1 was -1.25. The same measure, in the same setting: with TATAAGTTGATTCTTGAGCATT the figure was -1.01; with TTCATTATCAACTTTATCTGAT, 0.462. TTGAAGAACCTCACAGTCGGGA showed a sensor-assay potency score (higher = more potent) in the assay with QSOX1 of 0.0825. As to TTGAACTGTAGGCTTGAGGAGT, the sensor-assay potency score (higher = more potent) with QSER1 was -0.462. In the assay with RAB11A, TATATTTAAATCTCAGACCTGG gave a sensor-assay potency score (higher = more potent) of 0.396. Sequence TACTCTTCGTTATTTCTCGCAA returned a sensor-assay potency score (higher = more potent) with QSOX1 of -0.156.

In turn, TTTCAATGAATGACAAACCATT had a sensor-assay potency score (higher = more potent) with RAB11A of -1.27. As for TTCCGGAACAGCAGGTAGCAAG, in the assay with QSOX1, the sensor-assay potency score (higher = more potent) was -1.46.

In the assay with RAB3D, TTGGAATCCAGAAAGTTCGTGG registered a sensor-assay potency score (higher = more potent) of 0.567. For the sequence TTGAAGGGTAACATTCAAGTTT, in the assay with RAB28, the sensor-assay potency score (higher = more potent) was -0.65. TTCAGTGTTTTGAAGGTCCTGG returned a sensor-assay potency score (higher = more potent) in the assay with RAB3GAP2 of -0.334.

In the case of TGAACCATCTTCCACCAGCTTG, in the assay with RAB3D, the sensor-assay potency score (higher = more potent) was -1.09. In the assay with RAB3D, TTGATGTTCTCCTTGGCACTGG yielded a sensor-assay potency score (higher = more potent) of -0.145.

Sequence TTGAATGGCAAGATCTTTCTTC returned a sensor-assay potency score (higher = more potent) in the assay with RABGEF1 of 0.743.

For the sequence TTTGATAATTTGTAATATCATA, the sensor-assay potency score (higher = more potent) with RAB28 was -1.64. For TTCTGATCTGCTGCATCCCGTG, the sensor-assay potency score (higher = more potent) with RAB3D is -1.02. TTTCTTGCACAGGAGATCCGAT yielded a sensor-assay potency score (higher = more potent) in the assay with RABGEF1 of -0.404. The sequence TTTGCTGTGAAGCAGAGTCTGA yielded a sensor-assay potency score (higher = more potent) in the assay with RAB3GAP2 of -0.886. Still for that read-out and setting: with TTCTGTGGGATCTTTGACCTTT the figure was 0.671; with TTTATTCCACTGAACAACGTAC, -0.27. Sequence TTGACCTTGAAATCGATGCCCA returned a sensor-assay potency score (higher = more potent) in the assay with RAB3D of -0.115. In turn, TAACAGTCCTTGACATAGGTTC yielded a sensor-assay potency score (higher = more potent) with RAB28 of -0.143. TAAAACACAATCTTGGAGCCAG had a sensor-assay potency score (higher = more potent) in the assay with RAB3GAP2 of 0.291. Consider TTCACATTGATGTTCTCCTTGG, for which the sensor-assay potency score (higher = more potent) with RAB3D was -0.53.

As to TTTGTTTGTACTGTTTCCCAAA, in the assay with RAB28, the sensor-assay potency score (higher = more potent) was -0.914. In the assay with RABGEF1, TTCACTGTGGTAACCTTGCGGG displayed a sensor-assay potency score (higher = more potent) of -0.0581.

For the sequence TTACAGGCAACACACCATCTTT, the sensor-assay potency score (higher = more potent) with RAB3GAP2 was -1.36.

For TTAGTTACATTCTAGATCCCAA, the sensor-assay potency score (higher = more potent) with RABGEF1 was 0.187. In the assay with RAB28, TAGTTAAGGAGGTCTTCCCGGA yielded a sensor-assay potency score (higher = more potent) of -0.69. Same read-out and setting: the result for TTATTGTTCGCATATGCTCCAA reads -0.667. The same measure, in the same setting: with TTATCCAACATTTTGCCTCCTA the figure was 0.54. For TTGAACATATAGTCGAAGTTCT, the sensor-assay potency score (higher = more potent) in the assay with RAB3D was 0.33. On to TATTTATCCAACATTTTGCCTC, for which the sensor-assay potency score (higher = more potent) in the assay with RAB28 was -0.421. Consider TTGACTGACAGACTCATAGAGT, for which, in the assay with RAB3GAP2, the sensor-assay potency score (higher = more potent) is -0.525. On the same count and under the same terms, the result for TTATTTACTAGTTTAGCTGTTG reads 0.0265.

Sequence TTGCTGCCTGAGCTGGAGCTGG registered a sensor-assay potency score (higher = more potent) in the assay with RAB3D of -1.52. For TATGAGACAATCCTCCAGCTGT, the sensor-assay potency score (higher = more potent) in the assay with RAB3GAP2 was -0.612. In the assay with RAB3D, TATCAGTAGCAGTTTGAACATA came in with a sensor-assay potency score (higher = more potent) of -1.09. In turn, TATAGTCGAAGTTCTGATCTGC showed a sensor-assay potency score (higher = more potent) with RAB3D of 0.851. In turn, TTAATTGACTGACAGACTCATA came in with a sensor-assay potency score (higher = more potent) with RAB3GAP2 of -0.923. ATTTGTAATATCATATACCAAG: the sensor-assay potency score (higher = more potent) with RAB28 is -1.51. Consider TTCATTAACAGGGACACACAGC, for which, in the assay with RABGEF1, the sensor-assay potency score (higher = more potent) is -0.293. TATTGTTCGCATATGCTCCAAA registered a sensor-assay potency score (higher = more potent) in the assay with RAB28 of -0.803.

The sequence TTAACAGTCCTTGACATAGGTT came in with a sensor-assay potency score (higher = more potent) with RAB28 of -0.695. Turning to TAAGCTAGAAGGCACCACGGAT, in the assay with RAB3D, the sensor-assay potency score (higher = more potent) was -0.984.

On to TTGCTTCTGAGAAACAATGCGG, for which the sensor-assay potency score (higher = more potent) with RAB11A was -0.544.

In the assay with RAB3GAP2, TTCAAGTGTTCTATTGACCTAA returned a sensor-assay potency score (higher = more potent) of 0.6. The sequence TAGCAGTTTGAACATATAGTCG yielded a sensor-assay potency score (higher = more potent) in the assay with RAB3D of -0.969.

For TTTACAGTGACAGCCAGCTGGG, the sensor-assay potency score (higher = more potent) with RAD9A was -1.03. Sequence TTTCTCGGGAACTTCGACGATT registered a sensor-assay potency score (higher = more potent) with RBMY1E of -0.472. Turning to TTGAGCTACCACATGCTTCACG, the sensor-assay potency score (higher = more potent) with RBMY1E is -0.607. Sequence TTCTGCATGGCAGCAAGGCTGA registered a sensor-assay potency score (higher = more potent) with RDH8 of -1.12. Consider TAATTCTACATCTTCTACTAGC, for which the sensor-assay potency score (higher = more potent) in the assay with RERG is -0.25.

For TCGTCGTACACGGTCACCGGGA, the sensor-assay potency score (higher = more potent) with RET was -0.762. The sequence TATTTGAACTGTAAATATCTGG displayed a sensor-assay potency score (higher = more potent) in the assay with REST of -0.000404. Sequence TAAACATCTCGGGACAAGCCGA displayed a sensor-assay potency score (higher = more potent) with RET of -0.999. Take TAATTTTTCTTACTGTACCTGG: the sensor-assay potency score (higher = more potent) with RERG was found to be 0.0466.

The sequence TTCAATAAGGACTTGCTCCTTC registered a sensor-assay potency score (higher = more potent) in the assay with REST of 0.499.

In the assay with REST, TTTCACTTTTGAGACATCCATT displayed a sensor-assay potency score (higher = more potent) of -1.15. In the case of TTCTACATCTTCTACTAGCATT, in the assay with RERG, the sensor-assay potency score (higher = more potent) is -1.27.

The sequence TTAATTTGCTTGTCTTTTGGAC returned a sensor-assay potency score (higher = more potent) in the assay with RERG of -0.0136.

Sequence TTTCTTAGCACTGTGAACTCTG gave a sensor-assay potency score (higher = more potent) in the assay with REST of 0.443.

In the assay with REST, TTGGTCTTCGAGCTCTTGCCTT displayed a sensor-assay potency score (higher = more potent) of -0.836.

In turn, TAGATTTGAAGTGATACTGTAG registered a sensor-assay potency score (higher = more potent) with REST of 0.294. The sequence TAAATATGGAATCTGAACCTTA showed a sensor-assay potency score (higher = more potent) with REPS2 of -0.238. For TACACTTGTAGACTCGCTCATT, the sensor-assay potency score (higher = more potent) with REST was -0.726.
